Laboratory results published in PubChem BioAssay.
Values without a mark were called inactive.

Assay: viability profiling in MM1S myeloma cells – cell-based, resazurin fluorescence, basal, 24 h, PK04 Diversity Set, profiling panel (AID 1174);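 also: MM1S multiple myeloma cell line; test concentration not given here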
Details: higher = more signal, called active from +8 up or from −8 down
Work on O=C1c2ccccc2[C@](Cc2ccccc2I)(C(=O)NCCN2CCOCC2)[C@H](c2ccc(CO)cc2)N1Cc1ccccc1 yielded a z-score of 0.068. Work on CN(C)CCCCNC(=O)[C@H]1C[C@H]2C(=O)N3CCC[C@H]3C(=O)N2[C@H]1c1ccc(O)cc1 yielded a z-score of 0.949. With C=C(CCCC)C(=O)CC[C@@H](OC(=O)c1ccccc1-c1ccccc1C(=O)O)c1cccc(OCCO)c1 the z-score was -0.348. C=C(C(=O)CC[C@H](OC(=O)c1cccnc1)c1ccc(CO)o1)C(C)C gave a z-score of -0.323. Molecule COc1ccc(C#Cc2ccc3c(c2)[C@]2(C(=O)N3)[C@H](C(=O)N3CCc4cc(OC)c(OC)cc4C3)[C@H]3C(=O)O[C@H](c4ccccc4)[C@H](c4ccccc4)N3[C@@H]2c2ccc(O)cc2)cc1 has a z-score of -0.443. In the case of [N-]=[N+]=NCc1ccccc1C[C@@]1(C(=O)N2CCCCC2)N=C(c2ccc(OCCCO)cc2)O[C@@H]1c1ccccc1N=[N+]=[N-], the z-score is reported as -0.964. C=C[C@@H](COC(C)=O)NS(=O)(=O)c1ccc(Br)cc1 showed a z-score of -1.82. Molecule CCOC(=O)C[C@H]1[C@H](OC(=O)c2ccc(-c3ccccc3)cc2)[C@@H](NC(=O)c2ccc3ccccc3c2)c2cc(OCCCO)ccc2N1C(=O)c1ccc2ccccc2n1 has a z-score of 0.175. With CC(C)(C)OC(=O)CC[C@]1(C(=O)NCCN2CCOCC2)N=C(c2ccc(OCCCO)cc2)O[C@H]1c1ccccc1 the z-score was 0.0457. For C=CCOC(=O)[C@@H]1[C@H]2C(=O)O[C@H](c3ccccc3)[C@H](c3ccccc3)N2[C@H](c2ccc(OCCOC(=O)[C@H]3C[C@H]4C(=O)N[C@@H](CC(C)C)C(=O)N4[C@H]3c3ccc(O)cc3)cc2)[C@@]12C(=O)Nc1ccc(I)cc12, the z-score was 0.219. For O=C(CS)NCCCCCCNC(=O)[C@@H]1C[C@@H]2C(=O)N3CCC[C@H]3C(=O)N2[C@@H]1c1cccc(OCCO)c1, the z-score was 0.832. Molecule COc1ccccc1CN1C(=O)c2ccccc2[C@@H](C(=O)NC(C)C)[C@@H]1c1ccc(CO)cc1 has a z-score of 1.1. With C=CCOC(=O)[C@@H]1[C@H]2C(=O)O[C@H](c3ccccc3)[C@H](c3ccccc3)N2[C@H](c2ccc(OCCOC(=O)[C@H]3C[C@H]4C(=O)N[C@@H](CCCCNC(C)=O)C(=O)N4[C@H]3c3cccc(OCCO)c3)cc2)[C@@]12C(=O)Nc1ccc(I)cc12 the z-score was -0.565. Work on O=C1OCC=C[C@H]2OC34C=CCN(Cn5nnc6ccccc65)C(=O)[C@H]3N(CCCCCCO)C(=O)[C@@H]4[C@@H]12 (stereo not given in full) yielded a z-score of 0.0473. With COC(=O)Cn1c(C(=O)N2CCCC2)cc2c1C[C@H]1CN(C(=O)c3ccccc3)[C@@](Cc3ccc(F)cc3)(C(=O)OC)[C@@H]21 the z-score was -1.35. COc1cc(OC)c(C(O)C2C=CC3C(=O)N(c4ccccc4)C(=O)C3N2Nc2ccc(C#N)cc2)cc1Br (stereo not given) gave a z-score of -0.408. COc1ccc([Si](C)(C)[C@@H]2[C@@H](CC(=O)N3CCC[C@H]3CO)O[C@]3(C(=O)N(Cc4ccc(N5C(=O)c6cccc7cccc5c67)cc4)c4ccccc43)[C@H]2C)cc1 showed a z-score of -2.82. For CC=CC(O)C1C=CC2C(=O)N(c3ccccc3)C(=O)C2N1Nc1ccccc1 (stereo not given), the z-score was 0.171. Work on CC(C)C(=C=CC[C@@H](O)c1ccccc1OCCO)C[C@@H](O)COCc1ccccc1 yielded a z-score of 0.304. For CC(C)(C)N1CC=CC23O[C@@H]4C=CCOC(=O)[C@@H]4[C@H]2C(=O)N(CCCO)[C@@H]3C1=O (stereo not given in full), the z-score was -1.27. Molecule COc1c(C)cc(-c2cc3c(c(-c4ccccc4)n2)[Si](C(C)C)(C(C)C)OC3)cc1C has a z-score of 0.416. Molecule Cc1ccc(S[C@]2(C(=O)NCC(C)C)CC(=O)N(Cc3ccccc3Cl)[C@@H]2c2ccc(CO)cc2I)cc1 has a z-score of -1.68. With O=C1O[C@@H](c2ccccc2)[C@@H](c2ccccc2)N2[C@@H](c3ccccc3OCCO)[C@]3(C(=O)Nc4ccc(C#CC5=CCCCC5)cc43)[C@@H](C(=O)NC[C@H](O)c3ccccc3)[C@H]12 the z-score was -7.07. O=C(O)[C@H](Cc1ccccc1)n1cc(-c2ccccn2)nn1 gave a z-score of 0.365. With CC1CC/C=C\[C@H]2OC34C=CCN(CCN5CCOCC5)C(=O)[C@H]3N(CCO)C(=O)[C@@H]4C2C(=O)O1 (stereo not given in full) the z-score was 0.322. Work on CCOC(=O)C[C@H]1[C@H](OC(=O)c2ccc(-c3ccccc3)cc2)[C@@H](NC(=O)C2CCCCC2)c2cc(OCCCO)ccc2N1C(=O)c1ccccc1 yielded a z-score of -0.464. Work on COCCCNC(=O)[C@@]1(Sc2ccc(C)cc2)CC(=O)N(Cc2cc(C(F)(F)F)cc(C(F)(F)F)c2)[C@@H]1c1ccc(CO)cc1 yielded a z-score of -0.538. Work on CCCC[C@@H]1C[C@H]1[C@@H](NC(=O)c1cccnc1)c1ccc(-c2ccccc2)cc1 yielded a z-score of 1.1. For O=C1O[C@@H](c2ccccc2)[C@@H](c2ccccc2)N2[C@@H](c3ccc(O)cc3)[C@]3(C(=O)Nc4ccc(C#CCCO)cc43)[C@@H](C(=O)Nc3nc4ccccc4s3)[C@H]12, the z-score was 0.307. Work on O=C(O)[C@]1(Cc2ccccc2)N=C(c2ccc(OCCCO)cc2)O[C@@H]1c1ccccc1 yielded a z-score of 0.723. Work on Cc1ccc(S[C@]2(C(=O)NCc3ccccc3)CC(=O)N(C(C)C)[C@@H]2c2ccc(CO)cc2I)cc1 yielded a z-score of -1.63. Cc1ccc(C(C)CC(O)C2C=CC3C(=O)N(c4ccccc4)C(=O)C3N2Nc2ccc(C(C)C)cc2)o1 (stereo not given) showed a z-score of -0.905. C=CC[C@]12N=C(c3ccc(OCCCO)cc3)O[C@H]1c1ccccc1N(C)C2=O gave a z-score of -1.54. C=C(COC)/C(=C/C[C@@H](OC(=O)c1ccncc1)c1ccc(CO)o1)c1cnc2ccccc2c1 gave a z-score of 0.372. O=C1NC(=O)C2C1C=CC(C(O)c1cc(C(F)(F)F)cc(C(F)(F)F)c1)N2Nc1ccc(Cl)cc1Cl (stereo not given) gave a z-score of -1.99.
